Most compounds without a hit are left out; they make up all but 3.5% or so of the library.
Bead autofluor: counter-screen for toxin protease inhibitors: compound fluorescence. compound autofluorescence counterscreen, microsphere flow cytometry; active compounds read high. fluorescence intensity (no concentration beside the values). 360,000 tested, 3.1% active; in the data active means fluorescence intensity above about 16000; inconclusive means no clear call, values can overlap the other calls
BH1578 lux ind: inducers of Vibrio cholerae quorum light production without autoinducers, primary screen, BH1578 luxS cqsA deficient, single point; V. cholerae BH1578 lux reporter, luminescence, 6 h; activation, % at 18.7 µM; 350,000 tested, 0.16% active; AID 588436, 2011; in the data active means activation mostly above about 9.7%, no sharp cut-off; inconclusive means no clear call, values can overlap the other calls; inactive means mostly below about 3.7%
BoNT F protease: BoNT/F light chain protease inhibitors, primary screen, biochemical, flow cytometry, MLPCN library. Botulinum neurotoxin type F light chain protease (Clostridium botulinum). Multiplex microsphere protease cleavage assay. inhibition, % at 10 µM. 360,000 tested, 0.22% active. AID 588497, 2011; in the data active means inhibition above about 35%, passing the limit was not always enough; inconclusive means no clear call, values can overlap the other calls; further: plate controls were buffer without enzyme for full effect and enzyme alone for no effect
BoNT A protease: BoNT/A light chain protease inhibitors, primary screen, biochemical, flow cytometry, MLPCN library. multiplex microsphere protease substrate cleavage. inhibition, % at 10 µM. 360,000 tested, 0.17% active. AID 588499, 2011; further: plate controls were buffer without enzyme for full effect and enzyme alone for no effect
Anthrax LF inh2: Bacillus anthracis LF protease inhibitors, primary screen, biochemical, multiplex microsphere, MLPCN library; 360,000 tested, 0.12% active; Lethal factor (Bacillus anthracis), P15917; multiplex microsphere protease cleavage assay; inhibition, % at 10 µM; further: plate controls were buffer without enzyme for full effect and enzyme alone for no effect
Target sequence (P15917 whole entry, looked up): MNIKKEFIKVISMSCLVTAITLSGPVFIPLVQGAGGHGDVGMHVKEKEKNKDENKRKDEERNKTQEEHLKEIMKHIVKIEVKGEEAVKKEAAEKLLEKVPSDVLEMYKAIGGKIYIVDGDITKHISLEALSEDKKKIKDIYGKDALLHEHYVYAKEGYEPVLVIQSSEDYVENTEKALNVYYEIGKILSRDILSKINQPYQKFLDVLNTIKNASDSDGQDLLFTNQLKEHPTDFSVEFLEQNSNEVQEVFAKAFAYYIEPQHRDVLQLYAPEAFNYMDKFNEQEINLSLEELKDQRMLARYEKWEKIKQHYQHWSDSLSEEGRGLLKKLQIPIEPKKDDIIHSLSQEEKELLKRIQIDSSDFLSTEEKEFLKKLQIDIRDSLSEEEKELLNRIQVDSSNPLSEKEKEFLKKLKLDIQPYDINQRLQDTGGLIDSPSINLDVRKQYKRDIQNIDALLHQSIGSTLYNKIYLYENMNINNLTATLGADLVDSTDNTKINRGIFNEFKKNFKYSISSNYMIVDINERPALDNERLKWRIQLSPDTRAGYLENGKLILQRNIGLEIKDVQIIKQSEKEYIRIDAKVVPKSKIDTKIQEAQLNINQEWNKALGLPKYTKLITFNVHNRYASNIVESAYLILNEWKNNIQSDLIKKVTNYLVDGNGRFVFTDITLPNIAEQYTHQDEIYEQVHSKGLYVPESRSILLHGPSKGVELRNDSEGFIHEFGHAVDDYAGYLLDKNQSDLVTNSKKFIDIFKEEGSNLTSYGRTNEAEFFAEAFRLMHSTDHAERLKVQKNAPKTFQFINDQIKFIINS
Starred values were filed as active, the others as inactive; i = inactive; ? = inconclusive; . = no result given; ! = not confirmed by another sample. Unless noted, no stated cut-off is given here; in the data, active means inhibition above about 30%; inconclusive means no clear call, values can overlap the other calls; inactive means below that.

SMILES	Bead autofluor	BH1578 lux ind	BoNT F protease	BoNT A protease	Anthrax LF inh2
Cc1cc2nc3ccc(=[N+](C)C)cc-3sc2cc1N	3584	0	-10	61*	20
O=C(CCCN1C(=O)c2ccccc2C1=O)N1CCC(c2ccccc2)C1 (stereo unspecified)	20922*	-5	-5	-4	2
O=C(O)c1ccc(CSC2CCCCC2)cc1	3915	i	-10	-6	-2
COc1cccc(-n2nnc3c(=O)n(CC(=O)NC4CCCC4)cnc32)c1	20217*	0	0	1	0
COc1cccc(OCc2nnc(SCC(=O)NCc3ccco3)n2C)c1	4250	i	12	1	3
COc1ccc(C(=O)NCc2ccc3c(c2)OCO3)cc1	4493	i	-3	0	-2
Cc1cc(N2CCN(c3ccccc3)CC2)nc(-c2ccccc2)n1	3486	i	-9	-1	-8
CN(C)S(=O)(=O)c1ccc(C(=O)NCCOc2ccc(F)cc2)cc1	24248*	0	-7	-5	-3
O=C(NCc1cccc(Br)c1)c1cc(-c2ccccc2)nn1CC1CC(c2cccc([N+](=O)[O-])c2)=NO1 (stereo unspecified)	2872	-1	-4	0	2
CCN(CCO)CC1CCCC2CCCCC21 (stereo unspecified)	4424	.	1	0	9
Cc1noc(C)c1C(=O)OCC(=O)c1ccc[nH]1	3747	-2	3	1	-1
CC(C)n1c(=O)c2c(O)cc(=O)oc2c2ccccc21	21712*	-2	4	?	-1
CC1=C(C(=O)N(C)C)CC(CC(=O)NCCCCc2ccccc2)C(=O)N1Cc1ccc(F)cc1 (stereo unspecified)	3145	-1	0	0	2
Cn1cnc([N+](=O)[O-])c1NCc1ccccc1	3764	0	40*	7	?
CC(C)(C)C(=O)OCc1cn(-c2ccc(Cl)cc2)nn1	19456*	-3	0	?	-5
CCCCSc1ncnc2c1ncn2C1CCCCO1 (stereo unspecified)	2867	1	-5	0	-1
COc1ccc(OCc2cc(C(=O)N(C)C3CCOCC3)no2)c2ccccc12	4509	0	-4	-4	0
O=C(CCCn1c(SCC(=O)c2ccc(F)cc2)nc2ccccc2c1=O)NCc1ccccc1	8388	.	6	0	-11
Cc1c(C)c2ccc(OC(C)C(=O)NCCCN3CCOCC3)c(C)c2oc1=O (stereo unspecified)	6372	1	-8	-2	0
O=C(CCC1CCN(C(=O)c2ccco2)CC1)NCc1ccc(F)cc1	5222	i	7	1	2
Cc1cc2nc(-c3cccc(Br)c3)c(Cc3ccccc3)n2c(C)c1Br	6229	.	-9	1	-2
O=C(NCC(c1ccco1)N1CCCC1)c1cccc(NS(=O)(=O)c2ccccc2)c1 (stereo unspecified)	16491*	i	-8	-9	-4
CCCCN(CC)C(=O)C1CCC(CNS(=O)(=O)c2cccc3nsnc23)CC1 (stereo unspecified)	4226	0	2	1	1
COc1ccc(-n2nc3c(c2NC(=O)c2ccc(S(=O)(=O)N4CCOCC4)cc2)CS(=O)(=O)C3)cc1	3372	0	-8	-1	4
C=CCSc1ncccc1C(=O)O	23263*	i	-5	-3	-3
SMILES	Bead autofluor	BH1578 lux ind	BoNT F protease	BoNT A protease	Anthrax LF inh2
CCCCN(CCCC)S(=O)(=O)c1ccc(NS(=O)(=O)c2ccc(NC(C)=O)cc2)cc1	21196*	i	-3	?	1
O=C(Nc1cccc(C(F)(F)F)c1)c1ccco1	23988*	-1	-4	-3	-4
CCOC1=C2[C@H](c3ccccc3)N(S(=O)(=O)c3ccc(C)cc3)[C@H](C(C)C)[C@H]2n2c(=O)n(-c3ccccc3)c(=O)n2C1	5894	.	5	1	1
CN(C(=O)CSc1nc2c(c(=O)[nH]1)CCCC2)C1CCCCC1	20234*	2	4	?	-1
CCOC(=O)C1CCN(CC(O)COc2ccc(C(=O)CC)cc2)CC1 (stereo unspecified)	22284*	-2	-1	0	-3
CCCc1nc2c(sc3nc4c(cc32)COC(C)(C)C4)c(=O)n1CCN(CC)CC	4351	0	-4	-1	-4
CCN(CC)c1ccc(/C=C2\C(=O)c3ccc(C(=O)O)cc3C2=O)cc1	9698	0	64*	14	37*
Cc1cccc(CC(=O)NCCN2CCOCC2)c1	3879	0	16	-4	4
CSCCC(NC(=O)C1CC1)c1nc2ccccc2[nH]1 (stereo unspecified)	20590*	-1	-3	0	0
CCOC(=O)C1C(=O)C(=O)N(C2CCCCC2)C1C(=O)OCC (stereo unspecified)	3503	i	-1	0	-1
CCC(C)(C(=O)NC1CCCCC1)N(CC1CCCO1)C(=O)c1ccccn1 (stereo unspecified)	25517*	i	-8	-4	2
Nn1c(SCc2cccc3ccccc23)nnc1-c1ccco1	22596*	4	2	0	-2
Cc1cc2n(n1)SC(Nc1cc(Cl)ccc1Cl)N2 (stereo unspecified)	20196*	i	1	0	-6
COc1cc(/C=C/C(=O)NCc2ccccn2)cc(OC)c1OC	2528	0	-4	0	3
NS(=O)(=O)c1ccc(CNC(=O)C23CC4CC(CC(C4)C2)C3)cc1	3115	.	-3	0	-3
COC(=O)[C@H](CC(C)C)NC(=O)NC1CCCc2ccccc21 (stereo partly specified)	2303	i	-9	0	-2
C=C(C)C1CC=C(C)/C(=N/NC(=O)COc2ccccc2Cl)C1 (stereo unspecified)	2943	0	-4	-2	-2
Cc1ccc(S(=O)(=O)NCCOCCNS(=O)(=O)c2ccc(C)cc2)cc1	16362*	4	0	0	2
CCOc1ccccc1C1C(C#N)=C(N)Oc2cc(C)n(Cc3ccccn3)c(=O)c21 (stereo unspecified)	?	-1	?	?	?
COC(=O)c1c(NC(=O)Cc2cccs2)sc(C)c1C	21860*	0	-11	-6	-5
Cc1cc(OC(=O)N2CCOCC2)cc(C)c1Cl	2857	i	-1	-1	1
COCC1=C(C(=O)OC)C(c2cccs2)n2ncnc2N1 (stereo unspecified)	5966	0	-2	0	-1
C=CCn1c(=O)c2ccccc2n2c(SCC(=O)/C(C#N)=C(\C)N)nnc12	24633*!	i	-2	?	0
CN(CCc1ccccn1)C(=O)CCC1CCCN(C(=O)c2n[nH]c3c2CCCC3)C1 (stereo unspecified)	2977	-1	2	0	7
CC1(CCC#N)N=C(SCCC#N)N(c2ccccc2)C1=O (stereo unspecified)	23294*	i	-2	?	-1
Cn1c(=O)c2c(nc(N3CCN(c4ccccn4)CC3)n2Cc2ccccc2Cl)n(C)c1=O	21245*	-2	7	?	1
Cc1cc(NC(=O)NC2(C(F)(F)F)Oc3ccc(Cl)cc3O2)no1 (stereo unspecified)	16576*	0	0	-1	-3
CCn1c(=O)c2c(O)cc(=O)oc2c2ccccc21	22829*	i	-2	?	3

Screening data as filed in PubChem.
